Source: PubChem
Tau FP inhib – tau fibrillization inhibition (FP); K18 P301L tau heparin fibrillization, Alexa594 FP, 6 h; Potency, µM (highest dose often 57.7 µM), for inactives: top-dose activity, negative = inhibition, actives largely listed as inhibitors; 280,000 compounds, 0.39% hits; P10636; further: nearly all actives have a fitted effect of over 55% in size
Target sequence (P10636 561-689 P618L limits assumed): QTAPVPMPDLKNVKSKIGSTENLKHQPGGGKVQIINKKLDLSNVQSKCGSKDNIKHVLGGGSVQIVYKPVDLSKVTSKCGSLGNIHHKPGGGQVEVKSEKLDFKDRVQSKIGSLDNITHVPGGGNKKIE
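Human tau K18 […] P301L fragment, 15 uM unlabeled plus 0.24 uM Alexa 594-labeled tau (final), with compound and 20 uM heparin in 100 mM sodium acetate pH 7; 6 hr at 37 C, then Alexa 594 FP read.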
NPSR antag – neuropeptide S receptor (human) antagonism, cAMP. CHO-NPSR cells, cAMP TR-FRET, antagonist mode. Potency, µM (doses to about 38.3 µM), for the others: at the highest dose activity change, negative = inhibition, hits mostly inhibitors. 220,000 compounds, 1% hits. AID 1461; further: nearly all actives have a fitted effect of over 50% in size
Target sequence (Q6W5P4 whole entry, looked up): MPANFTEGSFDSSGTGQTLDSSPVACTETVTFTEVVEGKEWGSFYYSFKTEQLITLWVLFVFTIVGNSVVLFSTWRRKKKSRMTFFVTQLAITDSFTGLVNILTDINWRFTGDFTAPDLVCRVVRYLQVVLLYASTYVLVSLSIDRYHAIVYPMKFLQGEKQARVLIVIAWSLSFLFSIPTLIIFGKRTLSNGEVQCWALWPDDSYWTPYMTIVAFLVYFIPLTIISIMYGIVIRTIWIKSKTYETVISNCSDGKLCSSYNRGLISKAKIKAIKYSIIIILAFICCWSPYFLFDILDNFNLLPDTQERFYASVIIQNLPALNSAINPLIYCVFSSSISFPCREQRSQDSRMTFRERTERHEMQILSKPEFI
ALDH1A1 block – blocks purified human ALDH1A1 activity; P00352; Purified ALDH1A1, NADH fluorescence, propionaldehyde substrate; Potency, µM (series often up to 75.3 µM), for inactives: top-dose activity, negative = inhibition, hits mostly inhibitors; 220,000 compounds, 7.3% hits; active means well fitted inhibition curve with a large enough effect, not every such curve was filed as active; inconclusive means small, poorly fitted or top-dose-only effect, or another doubt; inactive means no such curve, though single readings can be large or run the other way;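 further: plate controls were no enzyme wells and a reference inhibitor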
HPGD inh – blocks human HPGD enzyme activity | purified HPGD, NADH fluorescence kinetic, PGE2 substrate | Potency, µM, for the others: top-dose activity change, negative = inhibition, hits mostly inhibitors | 150,000 compounds, 4.3% hits | AID 894; active means well fitted inhibition curve with a large enough effect, not every such curve was filed as active; inconclusive means small, poorly fitted or top-dose-only effect, or another doubt; inactive means no such curve, though single readings can be large or run the other way
Target sequence (P15428 whole entry, looked up): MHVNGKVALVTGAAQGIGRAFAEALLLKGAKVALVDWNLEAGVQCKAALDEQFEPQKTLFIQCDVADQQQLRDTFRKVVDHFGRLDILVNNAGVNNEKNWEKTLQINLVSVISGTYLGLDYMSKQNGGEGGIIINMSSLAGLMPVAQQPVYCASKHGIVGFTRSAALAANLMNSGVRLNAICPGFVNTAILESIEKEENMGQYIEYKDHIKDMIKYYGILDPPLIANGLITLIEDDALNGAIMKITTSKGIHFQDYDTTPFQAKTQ
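20 nM HPGD preincubated 15 min at room temperature with compound in 50 mM Tris-HCl pH 8, 0.01% Tween 20. Started with 1 mM NAD+ and 30 uM prostaglandin E2; NADH fluorescence (360/450 nm) read 5 times over 30-s intervals, last minus first.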
Tau fluor counter – counter-screen for tau fibril formation inhibitors | tau K18 P301L Alexa594 fluorescence, heparin fibrillization | Potency, µM (series often up to 57.7 µM), for inactives: top-dose activity change, negative = decrease | 280,000 compounds, 0.93% hits | AID 1463; further: nearly all actives have a fitted effect of over 55% in size
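Human tau K18 P301L (15 uM unlabeled, 0.24 uM Alexa 594-labeled) in 100 mM sodium acetate pH 7 with 20 uM heparin, 6 hr at 37 C. ThT 30 uM added, 1 hr ambient; Alexa 594 FP and total fluorescence read at 555/632 nm.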
Tau fibril ThT – blocks human tau fibril formation measured by thioflavin T; Potency, µM (titrated, usually from 57.4 µM), for inactives: top-dose activity, negative = inhibition, most hits filed as inhibitors; 270,000 compounds, 2.1% hits; recombinant tau K18 P301L, heparin-induced fibrillization, ThT fluorescence; P10636; AID 1460; further: nearly all actives have a fitted effect of over 55% in size
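ThT emission at 510 nm, taken 1 hr after adding 30 uM dye, quantifies aggregates formed when 20 uM heparin acts on human tau K18 P301L for 6 hr at 37 C.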
Active calls of the source: *; ? = inconclusive; / = no result shown; [ ] = dose if it differs, or a comment. Rows were chosen to be rich in hits. Some 9.5% of all compounds tested hit in one or more screens of this group. Unless noted, the call rests on the fitted dose curve; in most records, active means well fitted curve in the direction sought with a large enough effect; inconclusive means small, poorly fitted or top-dose-only effect, or another doubt; inactive means no such curve, though single readings can be large; an effect the other way counts as inactive or inconclusive. Unless noted, on the % scale 0 is the no-effect control and ±100 the full control effect; potency means the concentration at half of the fitted maximal effect.

SMILES	Tau FP inhib	NPSR antag	ALDH1A1 block	HPGD inh	Tau fluor counter	Tau fibril ThT
Cc1ccc2nc(/C(C#N)=C\c3cc(O)ccc3[N+](=O)[O-])[nH]c2c1	13.9%	-22.3%	1.9%	/	-26.8%	15.8µM*
COc1ccc(S(=O)(=O)N2CCN(C(=O)c3c(C)nn(-c4ccccc4)c3Cl)CC2)cc1	10.9%	-15.3%[46.1 µM]	31.6µM*	-16.3%	-10.7%	-10.3%
CS(=O)(=O)N(C(=O)NC(=O)NC12CC3CC(CC(C3)C1)C2)C1CCCCC1	-4.9%	2.2%	5.7%	/	-8.5%	-5.2%
COc1ccc(/C(C)=N/NS(=O)(=O)c2cc(C)ccc2C)c(OC)c1	-1.7%	5.9%	?	/	-7.6%	-0.6%
CC1CC(C)CN(C(=O)c2cc3cc(Br)cc(Br)c3o2)C1 (stereo unspecified)	5.0%	-40.5%	?	/	-4.7%	?
CCOC(=O)c1ccc(NC(=O)NC2CC3CCC(C2)N3Cc2nnnn2C(C)(C)C)cc1 (stereo unspecified)	-15.3%	-5.7%[7.67 µM]	?	-1.5%	-12.4%	-6.7%
O=C(CN1CCN(S(=O)(=O)c2ccc(Br)cc2)CC1)N/N=C/c1cc([N+](=O)[O-])ccc1Cl	2.6%	-5.9%	?	-9.0%	-22.2%	-8.7%
COc1cccc(-n2c(-c3ccco3)nc3c(cnn3-c3ccc(C)cc3)c2=O)c1	-3.6%	/	/	/	-19.0%	-4.9%
O=C(CNC(=O)c1ccccc1)NC1(C(=O)NC2CCCC2)CCCCC1	?	-5.8%[46.1 µM]	0.0%	/	2.82µM*[quencher]	-10.6%
CC1CCCCC1NC(=O)CCCn1c(=S)[nH]c2ccccc2c1=O (stereo unspecified)	?	0.5%	2.2%	/	-1.1%	-3.6%
COc1ccc(C2C(C(=O)N3CCN(c4ccccc4F)CC3)c3ccccc3C(=O)N2C)cc1 (stereo unspecified)	0.0%	-13.3%[46.1 µM]	0.891µM*	-7.4%	9.3%	0.6%
C[n+]1ccc(/C=C/c2ccccc2O)c2ccccc21	-4.5%	12.6µM*	2.8%	/	-13.9%	?
COc1cccc(Nc2nc(-c3ccc(O)cc3)cs2)c1	8.4%	-15.2%[46.1 µM]	-18.5%	-6.2%	14.1µM*[quencher]	11.2µM*
COc1cccc(-n2c(N)c(-c3nc4ccccc4[nH]3)sc2=S)c1	13.1%	-29.5%	28.2µM*	/	15.8µM*[quencher]	7.94µM*
CCc1c(C)sc(NC(=O)CSc2nc3c(c(C(F)(F)F)n2)CCc2ccccc2-3)c1C#N	5.7%	-4.6%[46.1 µM]	22.4µM*	22.4µM*	-2.0%	2.4%
CCC(C)C1NC(=O)C(CCNCS(=O)(=O)O)NC(=O)C(NC(=O)C(CCNCS(=O)(=O)O)NC(=O)C(NC(=O)C(CCNCS(=O)(=O)O)NC(=O)CCCCC(C)C)C(C)O)CCNC(=O)C(C(C)O)NC(=O)C(CCNCS(=O)(=O)O)NC(=O)C(CCNCS(=O)(=O)O)NC(=O)C(C(C)CC)NC1=O (stereo unspecified)	2.4%	/	6.2%	-7.2%	-2.1%	-22.9%
COc1ccc(NC(=O)Cc2ccccc2)cn1	1.7%	2.1%	-2.1%	/	-7.7%	-9.5%
COc1ccc(-c2[nH]ncc2CN(Cc2nccn2C)C(C)C)c(F)c1	-3.1%	8.3%	22.4µM*	/	-14.7%	-11.8%
O=C(Nc1ccc(N2CCN(c3ccc(O)cc3)CC2)cc1)Oc1ccccc1	-5.2%	-1.1%[46.1 µM]	11.2µM*	-1.9%	7.94µM*[quencher]	5.01µM*
COc1cccc(C(=O)NN2C(=O)C3C4C=CC(O4)C3C2=O)c1 (stereo unspecified)	-0.2%	3.7%[46.1 µM]	14.1µM*	1.8%	-0.1%	-9.1%
CNS(=O)(=O)c1ccc(C)c(S(=O)(=O)NC)c1	6.0%	3.3%	-2.2%	-1.7%	3.1%	0.2%
CC12C=C(/C=C/C=C/c3ccco3)C(C)(C1)C(/C=C/c1ccco1)CC2=O (stereo unspecified)	?	/	-13.5%[13.5 µM]	/	-16.0%[11.6 µM]	?
CCN(C(=O)CSc1ncc(S(=O)(=O)c2ccc(C)c(Cl)c2)c(=O)[nH]1)c1cccc(C)c1	-3.8%	/	/	/	1.3%	-8.5%
Cc1sc(NC(=O)c2ccco2)c(CN2CCN(Cc3ccccc3)CC2)c1C	-4.0%	?	28.2µM*	/	-27.1%	?
Nc1nn(-c2ccccc2)c(N)c1N=Nc1ccccc1F	5.5%	-13.2%	-6.0%	12.6µM*	?	4.47µM*
SMILES	Tau FP inhib	NPSR antag	ALDH1A1 block	HPGD inh	Tau fluor counter	Tau fibril ThT
O=C(CN1CCN(S(=O)(=O)c2ccc(Br)cc2)CC1)N/N=C/c1ccc(Cl)c([N+](=O)[O-])c1	7.5%	?	20µM*	-8.3%	?	-17.7%
COC(=O)C1=C(C)NC(=O)/C1=C\c1cc(C)n(-c2ccccc2C)c1C	4.9%	-15.7%[46.1 µM]	?	-13.2%	?	?
CCOC(=O)C1(CC2CC2)CCN(Cc2cnc(-c3ccc(OC)cc3)nc2)CC1	5.9%	23.1%	-10.6%	/	-3.3%	-5.8%
Cn1cccc1/C=N/n1c(-c2ccc(Cl)cc2)n[nH]c1=S	-10.8%	-9.4%[46.1 µM]	10.7%	3.98µM*	-9.9%	-10.7%
CC(/C=C1\SC(=O)N(CC(=O)Nc2cccc(O)c2)C1=O)=C\c1ccccc1	15.8µM*	?	-1.6%	-3.9%	6.31µM*[quencher]	-27.0%
O=C(O)c1ccc(N=c2oc3cc(O)ccc3cc2C(=O)NCc2ccccc2)cc1	0.2%	-32.9%	?	/	-10.2%	28.2µM*
COc1cccc(NC(=O)N2CCCC2)c1	-1.8%	11.2%	2.2%	/	4.9%	12.4%
CCOC(=O)c1c(C)c(C(=O)NCCc2ccc(OC)cc2)c(C)n1CC	8.1%	/	/	/	-4.1%	-3.4%
CS(=O)(=O)N1CCC[C@@]2(CCN(Cc3ccc(C#N)cc3)C2)C1	/	/	-2.6%	0.6%	/	/
CCOCCCNC(=O)C(c1ccc(C)cc1)N(Cc1cccs1)C(=O)c1ccccc1O (stereo unspecified)	1.3%	-30.4%	15.8µM*	/	1.2%	-0.9%
CCOc1ccc(NC(=O)C2CCN(C(=O)NCc3ccccc3)CC2)cc1	7.3%	-4.6%[46.1 µM]	9.7%	-7.4%	8.9%	2.7%
N=C1S/C(=C\c2ccc(-c3cccc(Cl)c3)o2)C(=O)N1c1nccs1	4.9%	-29.8%	6.4%	?	-25.4%	3.55µM*
COc1ccc(NC(=O)c2oc3ccccc3c2NC(=O)Cc2cccs2)c(OC)c1	-4.9%	/	/	/	?	-0.5%
Cc1cc(NS(=O)(=O)c2ccc(NC(=S)NC(=O)c3ccc(Cl)cc3Cl)cc2)no1	-0.5%	-20.4%[46.1 µM]	-0.1%	25.1µM*	-4.7%	-10.6%
O=C(Nc1cc(F)ccc1F)N1CCC(CN2CCOCC2)CC1	0.0%	/	/	/	2.9%	4.4%
O=C(C(NS(=O)(=O)c1cccs1)c1ccccc1)N1CCN(c2ccccc2)CC1 (stereo unspecified)	1.1%	-25.7%[46.1 µM]	?	-10.5%	-16.9%	?
O=C(c1ccc(CN2CCc3ccccc3C2)cc1)N1CCCCC1	2.1%	-2.4%[46.1 µM]	?	2.51µM*	-2.9%	-8.9%
COc1cc(CN2CCN(c3ccccc3F)CC2)c([N+](=O)[O-])cc1OC	-4.5%	8.3%	28.2µM*	7.1%	-6.4%	-3.6%
COc1cc(-c2nc(S(=O)(=O)c3ccccc3)c(N3CCOCC3)o2)cc(OC)c1OC	-0.1%	-21.2%[46.1 µM]	10µM*	-2.5%	-6.4%	?
Cc1cccc(CNc2nc(-c3ccc(C(=O)N(C)C)cc3)nc3ccccc23)c1	-13.6%	/	-7.6%	25.1µM*	?	3.5%
